Potency data for 13 compounds are collected here from PubChem BioAssay (NCATS).

One test concerns 7G8. Description: qHTS profiling for inhibitors of Plasmodium falciparum proliferation (AID 504749). Further: nearly all actives have a fitted effect of over 60% in size. Further: potency means the concentration at half of the fitted maximal effect. The note with it: P. falciparum in erythrocytes, SYBR Green DNA, 72 h; series mostly up to 12.8 µM. An outline of the steps: (§1)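 SYBR Green fluorescence (ex 485 nm, em 535 nm) reports parasite DNA after 72 h compound exposure of infected red cells at 0.3% parasitemia, 2.5% hematocrit; signal normalized to 0.29 uM artemisinin and vehicle wells.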
Background: qHTS replaces the single test concentration by a dilution series.

A further test concerns CP260. The test is described as above. The note with it: P. falciparum in erythrocytes, SYBR Green DNA, 72 h; series mostly up to 28.7 µM. In short, it runs like this:
as §1

Another test has as its system CP265. Described as above. The note with it: P. falciparum in erythrocytes, SYBR Green DNA, 72 h; series mostly up to 12.8 µM. In short, it runs like this:
as §1

The next test has as its system CP268. The description is as above. The note with it: P. falciparum in erythrocytes, SYBR Green DNA, 72 h; series mostly up to 28.7 µM. In short, it runs like this:
as §1

A further test concerns CP335. Described as above. The note with it: P. falciparum in erythrocytes, SYBR Green DNA, 72 h; series mostly up to 12.8 µM. In short, it runs like this: as §1
In the next test the test system is DIV14. The test is described as above. The note with it: P. falciparum in erythrocytes, SYBR Green DNA, 72 h; series mostly up to 28.7 µM. An outline of the steps: as §1
A further test relates to ICS. The description is as above. The note with it: P. falciparum in erythrocytes, SYBR Green DNA, 72 h; series mostly up to 28.7 µM. An outline of the steps: as §1
A further test concerns JCK. Described as above. The note with it: P. falciparum in erythrocytes, SYBR Green DNA, 72 h; series mostly up to 28.7 µM. An outline of the steps:
as §1

The subject of a further test is PAD. The test is described as above. The note with it: P. falciparum in erythrocytes, SYBR Green DNA, 72 h; series mostly up to 28.7 µM. In short, it runs like this: as §1
The test system of the next test is PC15. The description is as above. The note with it: P. falciparum in erythrocytes, SYBR Green DNA, 72 h; series mostly up to 28.7 µM. An outline of the steps: as §1
The subject of another test is PC26. The description is as above. The note with it: P. falciparum in erythrocytes, SYBR Green DNA, 72 h; series mostly up to 28.7 µM. An outline of the steps: as §1
Another test relates to SC27B. The description is as above. The note with it: P. falciparum in erythrocytes, SYBR Green DNA, 72 h; series mostly up to 28.7 µM. An outline of the steps: as §1
The subject of the next test is TAB113. Described as above. The note with it: P. falciparum in erythrocytes, SYBR Green DNA, 72 h; series mostly up to 28.7 µM. An outline of the steps:
as §1

A further test concerns W2. The description is as above. The note with it: P. falciparum in erythrocytes, SYBR Green DNA, 72 h; series mostly up to 12.8 µM. In short, it runs like this: as §1
In test [1] the target is Cytochrome P450 3A4 (Homo sapiens) (UniProt P08684). Description: qHTS Assay for Activators of Cytochrome P450 3A4 (AID 885). Further: nearly all actives have a fitted effect of over 65% in size. An outline of the steps: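 Activators are scored by enhanced luminescence from CYP3A4 conversion of luciferin-PPXE (25uM, equal to KM) to luciferin, after 60 min at RT with an NADPH-regenerating system.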
Test [2] has the same target. Kind of test: qHTS Assay for Inhibitors and Substrates of Cytochrome P450 3A4 (AID 884). Further: nearly all actives have a fitted effect of over 50% in size. Further: potency means the concentration at half of the fitted maximal effect. An outline of the steps:
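Luminescent readout of luciferin produced by CYP3A4 (20 nM) dealkylation of Luciferin-PPXE, 25 uM (its KM). NADPH-driven reaction ran 60 min at RT after 10 min compound preincubation; data scaled to 57 uM ketoconazole as 100% inhibition.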

Test [3] addresses Cytochrome P450 2C19 (Homo sapiens) (UniProt P33261). Description: qHTS Assay for Inhibitors and Substrates of Cytochrome P450 2C19 (AID 899). Further: nearly all actives have a fitted effect of over 60% in size. Further: potency means the concentration at half of the fitted maximal effect. An outline of the steps:
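Signal comes from luciferase acting on luciferin released by CYP2C19-mediated hydroxylation of Luciferin-H EGE, 10uM (KM). Assay mix: 5nM enzyme, 50mM KPO4; 60 min at 37C with NADPH regeneration. Data normalized against 57uM ketoconazole.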

Where “and” joins values, the source holds several entries; their conditions need not be identical. Equal values may be shown once. Values without a mark were called inactive. Records with an inconclusive call do not appear. Calls of active or inactive are those of the source. The call rests on the fitted dose curve; in most records, active means well fitted curve in the direction sought with a large enough effect; inconclusive means small, poorly fitted or top-dose-only effect, or another doubt; inactive means no such curve, though single readings can be large; an effect the other way counts as inactive or inconclusive.

Cytochrome P450 3A4 (Homo sapiens), sequence (P08684 whole entry, looked up): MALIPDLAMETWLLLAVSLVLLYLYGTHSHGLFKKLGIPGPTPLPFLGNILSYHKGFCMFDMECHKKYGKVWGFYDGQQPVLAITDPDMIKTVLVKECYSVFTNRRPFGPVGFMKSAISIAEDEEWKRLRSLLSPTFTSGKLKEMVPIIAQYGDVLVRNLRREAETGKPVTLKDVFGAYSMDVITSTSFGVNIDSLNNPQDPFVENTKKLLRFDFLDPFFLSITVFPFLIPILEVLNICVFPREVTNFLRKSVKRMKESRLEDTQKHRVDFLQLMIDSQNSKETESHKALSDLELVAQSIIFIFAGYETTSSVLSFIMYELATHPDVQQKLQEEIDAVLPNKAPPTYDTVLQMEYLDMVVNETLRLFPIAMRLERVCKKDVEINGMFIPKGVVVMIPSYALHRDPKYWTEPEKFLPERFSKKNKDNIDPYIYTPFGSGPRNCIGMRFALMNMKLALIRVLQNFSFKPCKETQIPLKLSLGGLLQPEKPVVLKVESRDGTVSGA
Cytochrome P450 2C19 (Homo sapiens), sequence (P33261 whole entry, looked up): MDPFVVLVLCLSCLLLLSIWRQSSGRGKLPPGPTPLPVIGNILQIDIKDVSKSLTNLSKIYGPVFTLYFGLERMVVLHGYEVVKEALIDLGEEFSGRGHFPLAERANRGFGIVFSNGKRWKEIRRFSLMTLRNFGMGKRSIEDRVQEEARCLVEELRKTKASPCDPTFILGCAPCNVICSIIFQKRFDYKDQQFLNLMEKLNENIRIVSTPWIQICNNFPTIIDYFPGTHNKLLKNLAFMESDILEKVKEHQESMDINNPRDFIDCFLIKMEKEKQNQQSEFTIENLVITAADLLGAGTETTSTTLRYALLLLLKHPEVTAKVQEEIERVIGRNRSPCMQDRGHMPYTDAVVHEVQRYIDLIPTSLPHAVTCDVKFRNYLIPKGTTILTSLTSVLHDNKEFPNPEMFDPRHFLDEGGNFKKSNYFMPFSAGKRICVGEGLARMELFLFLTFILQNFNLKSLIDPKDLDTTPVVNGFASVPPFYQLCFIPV

As for `C[N+]1(C)[C@@H]2CC[C@H]1CC(OC(=O)[C@@H](CO)c1ccccc1)C2` (stereo partly drawn), the Potency result with 7G8, with CP260, in the test on CP265, with CP268, in the test with CP335 and in the test with DIV14 was “inactive” each time. For the same compound, the Potency result in the test on ICS, in the test on JCK, with PAD, with PC15, in the test with PC26 and in the test with SC27B was “inactive” throughout. Further, the Potency entry in the test on TAB113 and with W2 was “inactive” each time.
In the case of `CC(C)N(CC[C@@](C(N)=O)(c1ccccc1)c1ccccn1)C(C)C`, the Potency result (in test [1]; with 7G8; in the test with CP260; in the test on CP265; with CP268; in the test with CP335) was “inactive” each time. Further, the Potency entry in the test on DIV14, in the test with ICS, with JCK, with PAD, with PC15 and with PC26 was “inactive” each time. Besides, the Potency result with SC27B and in the test with TAB113 was “inactive” each time.
With `CN1CCc2cc3c(cc2[C@@H]1[C@@H]1OC(=O)c2c1ccc1c2OCO1)OCO3`, the Potency in test [2] is 0.794 µM (active); in [3] it was 398 nM (active) and 50.1 nM (active). Further, the Potency entry in test [1] was “inactive”.
Take `CCN1C[C@]2(C)CC[C@H](OC)[C@@]34[C@@H]2[C@H](OC(C)=O)[C@]2(OCO[C@@]25C[C@@H](OC)[C@@H]2C[C@@]3(O)[C@H]5[C@@H]2OC)[C@H]14`: the Potency result in [1] and in [3] was “inactive” in each case.
As for `CC(=O)OCC(=O)[C@@H]1CC[C@H]2[C@H]3CC[C@H]4C[C@@H](O)CC[C@]4(C)[C@@H]3C(=O)C[C@@]12C`, the Potency result in the test with 7G8, with CP265, in the test on CP268, in the test with CP335, in the test on DIV14 and in the test with ICS was “inactive” throughout. In addition, the Potency result in the test on JCK, in the test on PAD, in the test with PC15, in the test with PC26, in the test on SC27B and in the test with TAB113 was “inactive” each time. For the same compound, the Potency result in the test on W2 was “inactive”.
For the compound `CN1Cc2c(ccc3c2OCO3)[C@@H]2[C@@H](O)Cc3cc4c(cc3[C@@H]21)OCO4`, the Potency in test [2] is 5.01 µM (active).
The same measure, in the same setting: then `C[C@]12CC[C@H](O)C[C@@H]1CC[C@H]1[C@H]2CC[C@]2(C)C(=O)CC[C@@H]12`, with “inactive”.
Take `C[C@@]12CCC(=O)C=C1C=C[C@H]1[C@H]3CC[C@](O)(CCC(=O)O)[C@]3(C)CC[C@@H]12`: the Potency result with CP265, with CP268, with CP335, in the test with DIV14, in the test on JCK and with PAD was “inactive” each time. Besides, the Potency result in the test with PC15 and in the test on SC27B was “inactive” in each case. Further, the Potency with ICS was 3.55 µM (active); with W2, 5.73 µM (active).
In the case of `CC[C@@]1(c2ccc(N)cc2)CCC(=O)NC1=O`, the Potency entry (in test [1]; with 7G8; in the test on CP260; in the test on CP265; in the test on CP268; with CP335) was “inactive” throughout. Moreover, the Potency result in the test on DIV14, with ICS, in the test with JCK, with PAD, in the test with PC15 and in the test on PC26 was “inactive” each time. For the same compound, the Potency entry in the test on SC27B and with TAB113 was “inactive” throughout.
Consider `COc1cc2c(cc1OC)[C@H](C)NCC2`, for which the Potency result in test [3] is “inactive”.
For `CCN[C@]1(c2cccs2)CCCCC1=O`, the Potency result in the test on 7G8, in the test with CP260, with CP265, with CP268, with CP335 and in the test on DIV14 was “inactive” throughout. Also, the Potency entry with ICS, with JCK, in the test with PAD, in the test on PC15, in the test with PC26 and with SC27B was “inactive” throughout. Besides, in the test with TAB113, the Potency result was “inactive”.
On to `CN1CC[C@]2(C)c3cc(O)ccc3N(C)[C@@H]12`, for which the Potency result in test [1] is “inactive”. Also, the Potency in test [3] was 12.6 µM (active).
Consider `CN(C)[C@@H]1C(=O)C(C(N)=O)=C(O)[C@]2(O)C(=O)C3=C(O)c4c(O)ccc(Cl)c4[C@](C)(O)[C@H]3C[C@@H]12`, for which the Potency entry in the test on CP265, in the test on CP268, in the test with DIV14, in the test with JCK, in the test with PAD and with PC15 was “inactive” in each case. Besides, the Potency result with PC26, with SC27B, with TAB113 and in the test with W2 was “inactive” throughout.
